# Bioassay records (PubChem BioAssay)
# HT1080 IDH1KD tx: toxicity to HT-1080 IDH1 knockdown cells (counter line) | HT-1080 IDH1 knockdown viability, ATP luminescence, 48 h | Potency, µM (series often up to 46.1 µM), for inactives: at the top dose activity, negative = toxicity, usual class: cytotoxic | 2% of 360,000 active;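 note: potency is the fitted concentration of half-maximal effect; 0% = DMSO wells and -100% = cell-free medium wells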
#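 HT-1080-IDH1KD cells (IDH1 knocked down), 750/well in RPMI with 5% FBS, treated with compound 48 h at 37 degrees C. Viability by CellTiter-Glo luminescence, normalised to DMSO and no-cell wells; concentration-response curves classed.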
# DT40 TDP1 CPT: DT40-hTDP1 cell growth loss with CPT; Potency, µM (series often up to 46.2 µM), for the others: at the highest dose activity change, negative = growth inhibition, hits mostly inhibitors; chicken DT40 Tdp1-/-;hTDP1 cells + 20 nM CPT, ATP luminescence, 48 h; 12% of 420,000 active; AID 686979; note: potency is the fitted concentration of half-maximal effect; nearly all actives have a fitted effect of over 55% in size
#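 Chicken DT40 Tdp1-/- cells complemented with human TDP1, 400 cells/well, exposed to compounds plus 20 nM camptothecin for at least 48 h at 37 C; viability read as ATP content by CellTiter-Glo luminescence.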
# uPA generation: cell surface uPA generation inhibition | cell surface uPA generation assay, qHTS | Potency, µM (series often up to 38.3 µM), inactives show top-dose activity change, negative = inhibition, actives largely listed as inhibitors | 0.31% of 330,000 active; active = well fitted inhibition curve with a large enough effect; inconclusive = small, poorly fitted or top-dose-only effect; inactive = no such curve, though single readings can be large or run the other way; tested in mouse RAW 264.7 cells; note: potency is the fitted concentration of half-maximal effect; nearly all actives have a fitted effect of over 55% in size
# IL1B secr inh: inflammasome signaling inhibition, IL-1 beta readout. THP-1 LPS/ATP IL-1B secretion, AlphaLISA, 16 h; active compounds read low. activity change, % at 57.5 µM. 4.7% of 360,000 active. AID 743279; in the data active = activity change below about -50%; inconclusive = mostly about -30% to -49%
#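 Secreted IL-1B measured by AlphaLISA bead assay after 16 h compound exposure of THP-1 cells; compounds (final up to 57.5 uM) added 1 h before LPS (250 ng/mL) and ATP (1.25 mM) stimulation; lower signal means less secretion.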
# DT40 TDP1 no CPT: qHTS for Inhibitors of human tyrosyl-DNA phosphodiesterase 1 (TDP1): qHTS in cells in absence of CPT | DT40 Tdp1-/- hTDP1 cells, no CPT, ATP luminescence, 48 h | Potency, µM (top dose mostly 46.2 µM), for the others: at the highest dose activity change, negative = growth inhibition, hits mostly inhibitors | 15% of 420,000 active | AID 686978, 2013; note: potency is the fitted concentration of half-maximal effect; nearly all actives have a fitted effect of over 55% in size
#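 Growth kinetics read by CellTiter-Glo luminescence after ≥48 hr at 37 °C. Cells: DT40 Tdp1-/- stably carrying human TDP1, 400 per well, compound exposure in the absence of CPT (DMSO vehicle).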
# HT1080NT lethal: kills 2HG-producing HT-1080-NT fibrosarcoma cells | HT-1080-NT fibrosarcoma viability, CellTiter-Glo ATP luminescence, 48 h | Potency, µM (highest dose often 46.1 µM), inactives show top-dose activity, negative = less viability, most hits filed as cytotoxic | 1.6% of 360,000 active | AID 686970;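 note: NT is the 2HG producing partner of a matched IDH1 knockdown line; potency is the fitted concentration of half-maximal effect; 0% = DMSO-treated cells and -100% = media-only wells without cells; nearly all actives have a fitted effect of over 55% in size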
#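 HT-1080-NT fibrosarcoma cells (2HG-overproducing), 750 cells/well in RPMI with 5% FBS, dosed after 2 h and incubated 48 h at 37C. CellTiter-Glo luminescence normalized to DMSO and no-cell wells; concentration-response curves fitted and classed.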
# Starred values were filed as active, the others as inactive; ? = inconclusive; / = no result given; [ ] = another dose, or the depositor's remark. This is a sample that favours compounds with a hit; in the whole collection about 19% have one here. Unless noted, calls come from the whole dose curve; as a rule, active = well fitted curve in the direction sought with a large enough effect; inconclusive = small, poorly fitted or top-dose-only effect, or another doubt; inactive = no such curve, though single readings can be large; an effect the other way counts as inactive or inconclusive. Unless noted, % is set by controls: 0 for no effect and ±100 for the full control effect.
SMILES,HT1080 IDH1KD tx,DT40 TDP1 CPT,uPA generation,IL1B secr inh,DT40 TDP1 no CPT,HT1080NT lethal
CC(=O)OCC1OC(n2c(-c3ccc(Cl)cc3)ccc(C#N)c2=S)C(OC(C)=O)C(OC(C)=O)C1OC(C)=O (configuration not stated),18.3%,-15.3%,8.7%,16.8,-11.7%,2.3%
COC(=O)c1ccccc1S(=O)(=O)NNC(=O)c1nn(C)c(=O)c2ccccc12,15.1%,2.9%,-1.6%,-10.5,0.3%,-1.1%
O=C1/C(=C/c2ccc(Cl)cc2)NC(=S)N1Cc1cccnc1,6.2%,?,-5.7%,-5.5,?,4.3%
CC(=O)N1c2ccc(S(=O)(=O)NCCC(=O)Nc3ccc(Br)c(C)c3)cc2CC1C (configuration not stated),/,8.2µM*,/,/,5.17µM*,/
O=C(Nc1ccnc(-c2cccnc2)n1)c1cccc(Cl)c1Cl,0.6%,20.6µM*,-7.5%,-3.3,23.1µM*,0.6%
CC(c1ccccc1)n1c(SCC(=O)Nc2ccccc2)n[nH]c1=O (configuration not stated),-25.6%,3.3%,0.7%,30.6,-13.3%,-12.4%
Cc1cccc(C2C=C(c3ccc(C)c(C)c3)Nc3nnnn32)c1 (configuration not stated),/,2.59µM*,/,/,2.59µM*,/
O=C(NC(=S)Nc1cccc([N+](=O)[O-])c1)C1CCCCC1,-9.6%,-2.1%,0.2%,22.2,3.0%,8.5%
C=C(C)Cn1c(CN(C)Cc2ccccc2)nc2c1c(=O)n(C)c(=O)n2C,-12.3%,7.31µM*,?,0.0,5.17µM*,-8.6%
COc1cccc(CN(C)C(=O)c2cc(-c3cccs3)nc3ccccc23)c1,-29.1%,20.6µM*,-2.2%,-11.1,18.4µM*,?
CCc1ccc(C(C)NC(=S)NC2CCCCC2)cc1 (configuration not stated),-0.8%,?,-0.1%,9.7,?,-4.6%
COc1ccc(OC)c(CN2CCCC(c3nc(C)ncc3-c3ccc(F)cc3)C2)c1 (configuration not stated),/,20.6µM*,/,/,?,/
COC(=O)c1ccc(COC(=O)CNC(=O)CNC(=O)c2ccc(OC)cc2)cc1,4.7%,13.1%,1.1%,-67.3*,?,7.8%
Cc1cc(=O)oc2cc(NC(=O)c3cccc(S(C)(=O)=O)c3)ccc12,-8.9%,-0.4%,1.6%,-52.5*,?,-4.0%
O=C(CSc1ccc(-c2nc3ccccc3[nH]2)cn1)N1CCN(C(=O)c2ccco2)CC1,17.1%,23.1µM*,/,8.4,?,-3.0%
CC(=O)c1ccc(NC(=O)CSc2nnc(-c3ccoc3C)n2Cc2ccccc2)cc1,-1.7%,?,-4.0%,-66.7*,-26.7%,-4.5%
CC(=O)CCc1c(C)[nH]c2ccccc2c1=O,-2.6%,-18.7%,7.0%,-14.3,-13.6%,6.3%
CCCn1c(SCc2nc(-c3ccccc3C)no2)nnc1-c1ccc(Cl)cc1,/,13µM*,/,/,16.4µM*,/
Cc1ccc(Cn2cnc3c(oc4ccccc43)c2=O)cc1,/,-3.9%,/,/,-21.4%,/
COc1ccc(NC(=O)Cn2c(=O)n(CC(=O)NCCc3ccccc3)c(=O)c3ccccc32)cc1,/,-16.9%,/,/,-19.5%,/
COc1ccc(OC)c(NC2=C(c3ccccc3)C(=O)c3ccccc32)c1,/,1.46µM*,/,/,1.03µM*,/
COc1ccccc1CNC(=O)c1ccc2nc(CCc3ccccc3)oc2c1,/,?,/,/,-26.5%,/
COc1ccc(N2CC(NC(=O)c3ccc(Br)o3)CC2=O)cc1 (configuration not stated),/,-17.2%,/,/,-21.8%,/
CCOC(=O)Nc1ccc2c(COC(=O)c3ccccc3O)cc(=O)oc2c1,17.4%,-7.0%,0.2%,6.3,?,22.3%
C/C(=N\NC(=S)NCCc1ccccc1)c1ccc(C#N)cc1,7.08µM*,?,/,3.0,13µM*,6.31µM*
SMILES,HT1080 IDH1KD tx,DT40 TDP1 CPT,uPA generation,IL1B secr inh,DT40 TDP1 no CPT,HT1080NT lethal
CCCCC(c1nnnn1CC1CCCO1)N1CCN(Cc2ccccc2)CC1 (configuration not stated),-0.6%,-14.4%,2.8%,-23.8,-11.8%,-12.4%
O=C(N/N=C/c1ccccn1)c1cccc([N+](=O)[O-])c1,?,?,-4.0%,-95.7*,16.4µM*,-24.5%
O=C1CSc2ccc(C(=O)N3CCCCC3)cc2N1,-1.4%,-15.3%,/,20.9,?,8.6%
Fc1ccc(CNC(=S)NC2CCCC2)cc1,?,?,-1.5%,-142.2*,?,-24.1%
CN(C)CCC1(C2=CCCC2)CC/C(=C/c2ccc(Cl)cc2)C1=O (configuration not stated),?,7.31µM*,-6.9%,-111.4*,8.2µM*,?
CC(Sc1nnc(-c2cccs2)n1N)C(=O)NCC1CCCO1 (configuration not stated),20.7%,-14.8%,-1.7%,-11.6,4.6%,14.5%
COc1ccc(NC(=O)CSc2nc3ncccc3[nH]2)cc1OC,-1.5%,?,-3.7%,-6.2,2.5%,1.4%
CC(=O)OCC(=O)C1(O)CCC2C3CCC4=CC(=O)CCC4(C)C3C(O)CC21C (configuration not stated),?,?,-6.9%,?,-23.3%,?
CCCCNC(=O)C(C#N)c1nc2ccccc2nc1N1CCN(c2ccccc2F)CC1 (configuration not stated),20.2%,-8.5%,3.3%,2.9,-18.6%,16.7%
CC(=O)[C@H](CC(C)C)NC(=O)[C@@H](CC(C)C)NC(=O)[C@H](CC(C)C)NC(=O)OCc1ccccc1,/,0.15µM*,/,/,0.188µM*,/
Cc1[nH]n(-c2ccccc2)c(=O)c1C(c1ccccc1C(=O)O)c1c(C)[nH]n(-c2ccccc2)c1=O,-9.0%,-18.9%,2.9%,14.5,5.5%,-6.4%
O=C(Nc1cccc(Cl)c1)c1ccc(NCCCN2CCOCC2)c([N+](=O)[O-])c1,?,?,-15.9%,-50.9*,29.1µM*,?
COC(=O)c1sc(C(F)(F)F)c(-c2ccccc2)c1S(=O)(=O)N1CCOCC1,8.3%,3.0%,0.3%,18.8,-4.2%,-1.4%
COc1ccc(C(C#N)=C2C=CC(=NO)C=C2)cc1,10.3µM*,5.17µM*,-5.7%,-100.9*,10.3µM*,14.6µM*
CNC(=O)[C@@H]1C[C@H](NC2CCCCCCC2)CN1Cc1cccc(OC)c1OC,/,?,/,/,-27.7%,/
Cc1ccc(C)c(NC(=S)N(C)CCO)c1,12.8%,1.7%,/,-7.9,8.3%,8.7%
CCCCCn1c(=O)[nH]c2cc(C(=O)N3CCN(c4cccc(Cl)c4)CC3)ccc2c1=O,/,10.3µM*,/,/,?,/
Cc1ccc(S(=O)(=O)N2CCN(C(=O)COC(=O)C3(C)CC3(Cl)Cl)CC2)c(C)c1 (configuration not stated),0.8%,23.1µM*,-10.5%,-1.3,?,-4.7%[9.24 µM]
CCOc1ccc(N(c2nc(-c3ccc(OC)c(OC)c3)no2)c2nc(-c3ccc(OC)c(OC)c3)no2)cc1,/,2.6%,/,/,0.8%,/
Cc1nc(NCc2cccnc2)c2c3c(sc2n1)CCCC3,-13.3%,?,-2.1%,-20.2,?,-13.7%
CC1Cc2ccccc2N1C(=O)CCn1c(=O)sc2ccccc21 (configuration not stated),-5.6%,?,?,-11.0,16.4µM*,14.0%
